For 10 compounds, inhibition results are on record in PubChem BioAssay AID1310 (The Scripps Research Institute Molecular Screening Center, 2008).

Each structure is given as a SMILES string. Some of the results follow. Values without a mark were called inactive. Active and inactive are the calls of the source.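 Rule for the calls: active = inhibition above the mean of solvent-only control wells plus 3 SD, set per campaign (cut at about 25% in these data); inactive = the rest.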

The nature of the experiment: STAT3 reporter inhibition by STAT1 hits, counter-screen for STAT1 inhibitor project, U3A cells, luciferase, luminescence, triplicate (AID 1310).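 Note: 0% = IL-6 plus DMSO and 100% = IL-6 plus nifuroxazide control.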 As to conditions: IL-6 STAT3 luciferase reporter, at 5.7 µM, stronger effect = higher value, cells lacking STAT1. On the technique in general: The purpose of a counterscreen is to sort out artefacts and off-target activity.
In general, inhibition refers to the drop in the measured response relative to a control, in per cent. For `COC(=O)C1=CN(Cc2ccc(OC)c(OC)c2)C=C(C(=O)OC)C1c1cccs1`, the inhibition is -3.35%.

As to `CCOC(=O)C(=CNc1cccc(C)n1)C(=O)OCC`, the inhibition was 9.3%.

Take `COc1ccc(C2CC(c3cccs3)=NN2c2nc(C)c(C(C)=O)s2)cc1OC` (stereo not given): the inhibition is 13.4%.

Consider `O=C(CCl)N(Cc1cccc([N+](=O)[O-])c1)c1cccc(Cl)c1`, for which the inhibition is 47% (active).

As to `CCOC(=O)N1CCN(C(=O)CSc2nnc(-c3c[nH]c4ccccc34)n2CCOC)CC1`, the inhibition is -4.2%.

As for `Cc1ccc(C2=Nc3c(ccc4ccccc34)C(c3ccncc3)=NN2)cc1`, the inhibition was -38.9%.

As for `C[C@@H]1C[C@@H]2O[C@H]2/C=C\C=C\C(=O)Cc2c(Cl)c(O)cc(O)c2C(=O)O1`, the inhibition is 70% (active).

For `CCOC(=O)N1CCN(C(=O)C2CCN(c3ncnc4c3sc3cccc(F)c34)CC2)CC1`, the inhibition is 4.65%.

Consider `NS(=O)(=O)c1cccc(NC(=O)CSc2nc3ccccc3n2-c2ccccc2)c1`, for which the inhibition is -2.95%.

As for `COc1ccc(C(=O)Nc2ccccc2C(=O)N/N=C/c2ccccc2OC)cc1`, the inhibition was -7.2%.
